Tested on: Vero E6 infected with SARS-CoV-2
Experiment: inhibition of SARS-CoV-2 cytopathic effect; higher = more antiviral protection, active = above 15
Conditions: 48 h

Measured: inhibition of SARS-CoV-2 cytopathic effect

CC(=O)c1c(C)c2cnc(Nc3ccc(N4CCNCC4)cn3)nc2n(C2CCCC2)c1=O [palbociclib]
inactive: 1 nM 2.16% | 8.33 nM 0.47% | 100 nM -4.3% | 833.33 nM -0.35% | 10000 nM 5.01%

CC=CC1=C(C(=O)O)N2C(=O)[C@@H](NC(=O)[C@H](N)c3ccc(O)cc3)[C@H]2SC1 (mixture of isomers) [cefprozil]
inactive: 1 nM -0.42% | 8.33 nM 0.76% | 100 nM 2.16% | 833.33 nM -0.77% | 10000 nM 8.62%

CCn1nc(C(=O)O)c(=O)c2cc3c(cc21)OCO3 [cinoxacin]
inactive: 1 nM 0.52% | 8.33 nM -0.24% | 100 nM 0.19% | 833.33 nM 0.12% | 10000 nM -1.09%

C=CCn1c(=O)c2cnc(Nc3ccc(N4CCN(C)CC4)cc3)nc2n1-c1cccc(C(C)(C)O)n1
inactive: 1 nM -1.29% | 8.33 nM 2.7% | 100 nM 0.63% | 833.33 nM -3.99% | 10000 nM -6.53%

CC(C)c1ccc(NC(=O)Cn2cnc3c2c(=O)n(C)c(=O)n3C)cc1
inactive: 1 nM -0.13% | 8.33 nM 1.6% | 100 nM 1.39% | 833.33 nM 2.45% | 10000 nM 3.83%

CC12CC3CC(C)(C1)CC(N)(C3)C2 [memantine]
inactive: 1 nM 0.45% | 8.33 nM 0.23% | 100 nM 1.56% | 833.33 nM 2% | 10000 nM -1.57%

CCN(CC)CCCC(C)Nc1nc(C)cc(Nc2ccc3nc(C)cc(N)c3c2)n1 (stereo not given)
inactive: 1 nM -1.23% | 8.33 nM -0.04% | 100 nM 1.43% | 833.33 nM -0.56% | 10000 nM 0.17%

O=Nc1c(-c2c(O)[nH]c3ccccc23)[nH]c2ccccc12 [indirubin-3-monoxime]
inactive: 1 nM 0.43% | 8.33 nM 0.8% | 100 nM 1.06% | 833.33 nM 5.66% | 10000 nM 3.83%

CCO[C@H]1O[C@@H]2O[C@@]3(C)CC[C@H]4[C@H](C)CC[C@@H]([C@H]1C)[C@@]24OO3 [artemotil]
inactive: 1 nM -0.58% | 8.33 nM -2.88% | 100 nM 1.56% | 833.33 nM 0.29% | 10000 nM 1.11%

Cc1cc(Cn2cnc3c2C[C@@H](C(=O)O)N(C(=O)C(c2ccccc2)c2ccccc2)C3)ccc1N(C)C
inactive: 1 nM -2.45% | 8.33 nM -1.75% | 100 nM -3.61% | 833.33 nM -1.45% | 10000 nM 0.19%

COc1cc(C)nc(-n2nc(C)cc2OC)n1 [epirizole]
inactive: 1 nM 1.56% | 8.33 nM 3.82% | 100 nM -0.67% | 833.33 nM 0.65% | 10000 nM -2.64%

CO[C@H]1/C=C/O[C@@]2(C)Oc3c(C)c(O)c4c(O)c(c(/C=N/N5CCN(C)CC5)c(O)c4c3C2=O)NC(=O)/C(C)=C\C=C\[C@H](C)[C@H](O)[C@@H](C)[C@@H](O)[C@@H](C)[C@H](OC(C)=O)[C@@H]1C [rifampin]
inactive: 1 nM -3.64% | 8.33 nM -3.69% | 100 nM -2.5% | 833.33 nM -3.32% | 10000 nM -1.54%

COc1ccc(CCNCC(O)COc2cccc(C)c2)cc1OC (stereo not given) [bevantolol]
inactive: 1 nM -3.29% | 8.33 nM -3.57% | 100 nM -4.47% | 833.33 nM -3.25% | 10000 nM -5.37%

NC(=O)c1ccc(F)c2c1C[C@@H](N(C1CCC1)C1CCC1)CO2 [robalzotan]
inactive: 1 nM -1.71% | 8.33 nM 2.76% | 100 nM 1.8% | 833.33 nM 0.98% | 10000 nM 3.7%

Cc1c(C(=O)NN2CCCCC2)nn(-c2ccc(Cl)cc2Cl)c1-c1ccc(I)cc1
inactive: 1 nM 0.54% | 8.33 nM -3.71% | 100 nM 3.18% | 833.33 nM 1.67% | 10000 nM 2.28%

CC(C)CCNc1ncccc1C(=O)N1CCN(Cc2ccccc2)CC1
inactive: 1 nM 0.16% | 8.33 nM 0.21% | 100 nM 1.38% | 833.33 nM 0.33% | 10000 nM -0.35%

COC(=O)C1=C(C#N)NC(C)=C(C(=O)OC(C)C)C1c1cccc([N+](=O)[O-])c1 (stereo not given) [nilvadipine]
inactive: 1 nM -1.91% | 8.33 nM -2.45% | 100 nM 0.29% | 833.33 nM 5.15% | 10000 nM 3.78%

C[C@]12CC[C@H]3[C@@H](CCC4=CC(=O)CC[C@@H]43)[C@@H]1CC[C@@H]2O [Nandrolone]
inactive: 1 nM -1.64% | 8.33 nM -1.9% | 100 nM -1.06% | 833.33 nM 1.95% | 10000 nM -0.94%
